# In the supplement of paper PMC8728848:
# The full list was thinned out, with the strongest signals kept by preference.
# How the values were obtained:
# Assay in all cases: glycan array binding signal (z-score within array); higher = stronger binding
# Settings in all cases: glycan notation: IUPAC condensed, linker removed
# [1] = biological target: Fuc(a1-2)Gal(b1-3)GlcNAc(b1-3)GalNAc
# Method in brief: (§1)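 Columns mapping to the same glycan were averaged after glycan names were converted to IUPAC-condensed notation. The data come from 3228 arrays in the Consortium for Functional Glycomics database, limited to those with an available protein sequence. Binding is reported as a within-array Z-score averaged across arrays of one protein sequence and across linkers.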
# Fuc(a1-2)Gal(b1-4)Glc = biological target: Fuc(a1-2)Gal(b1-4)Glc
# Method in brief: as §1
# [2] = biological target: Fuc(a1-2)Gal(b1-4)GlcNAc(b1-2)[Fuc(a1-2)Gal(b1-4)GlcNAc(b1-4)]Man(a1-3)[Fuc(a1-2)Gal(b1-4)GlcNAc(b1-2)Man(a1-6)]Man(b1-4)GlcNAc(b1-4)GlcNAc
# Method in brief: as §1
# [3] = biological target: Fuc(a1-2)Gal(b1-4)GlcNAc(b1-3)GalNAc
# Method in brief: as §1
# [4] = biological target: Fuc(a1-2)Gal(b1-4)GlcNAc(b1-3)[Fuc(a1-3)[Gal(b1-4)]GlcNAc(b1-6)]Gal(b1-4)Glc
# Method in brief: as §1
# [5] = biological target: Fuc(a1-2)Gal(b1-4)[Fuc(a1-3)]GlcNAc(b1-2)[Fuc(a1-2)Gal(b1-4)[Fuc(a1-3)]GlcNAc(b1-4)]Man(a1-3)[Fuc(a1-2)Gal(b1-4)[Fuc(a1-3)]GlcNAc(b1-2)Man(a1-6)]Man(b1-4)GlcNAc(b1-4)GlcNAc
# Method in brief: as §1
# [6] = biological target: Fuc(a1-2)[Gal(a1-3)]Gal(b1-4)GlcNAc(b1-2)Man(a1-3)[Fuc(a1-2)[Gal(a1-3)]Gal(b1-4)GlcNAc(b1-2)Man(a1-6)]Man(b1-4)GlcNAc(b1-4)GlcNAc
# Method in brief: as §1
# [7] = biological target: Fuc(a1-2)[GalNAc(a1-3)]Gal(b1-3)GlcNAc
# Method in brief: as §1
# [8] = biological target: Fuc(a1-2)[GalNAc(a1-3)]Gal(b1-3)GlcNAc(b1-6)GalNAc
# Method in brief: as §1
# [9] = biological target: Fuc(a1-2)[GalNAc(a1-3)]Gal(b1-4)GlcNAc(b1-2)Man(a1-3)[Fuc(a1-2)[GalNAc(a1-3)]Gal(b1-4)GlcNAc(b1-2)Man(a1-6)]Man(b1-4)GlcNAc(b1-4)GlcNAc
# Method in brief: as §1
# [10] = biological target: Fuc(a1-2)[GalNAc(a1-3)]Gal(b1-4)GlcNAc(b1-6)GalNAc
# Method in brief: as §1
# [11] = biological target: Fuc(a1-3)[Gal(b1-4)]GlcNAc(b1-3)GalNAc
# Method in brief: as §1
# Fuc(a1-4)GlcNAc = biological target: Fuc(a1-4)GlcNAc
# Method in brief: as §1
# Gal(a1-3)Gal(b1-4)GlcNAc = biological target: Gal(a1-3)Gal(b1-4)GlcNAc
# Method in brief: as §1
# Gal(b1-2)Gal = biological target: Gal(b1-2)Gal
# Method in brief: as §1
# Gal(b1-3)Gal = biological target: Gal(b1-3)Gal
# Method in brief: as §1
# [12] = biological target: Gal(b1-3)GalNAc(b1-4)Gal(b1-4)Glc
# Method in brief: as §1
# [13] = biological target: Gal(b1-3)GlcNAc(a1-6)Gal(b1-4)GlcNAc
# Method in brief: as §1
# [14] = biological target: Gal(b1-3)GlcNAc(b1-3)Gal(b1-3)GlcNAc
# Method in brief: as §1
# [15] = biological target: Gal(b1-3)GlcNAc(b1-3)Gal(b1-4)[Fuc(a1-3)]GlcNAc(b1-6)[Gal(b1-3)GlcNAc(b1-3)]Gal(b1-4)Glc
# Method in brief: as §1
# [16] = biological target: Gal(b1-3)[Fuc(a1-4)]GlcNAc(b1-6)GalNAc
# Method in brief: as §1
# [17] = biological target: Gal(b1-4)GlcNAc(b1-3)Gal(b1-4)GlcNAc(b1-2)[Gal(b1-4)GlcNAc(b1-3)Gal(b1-4)GlcNAc(b1-6)]Man(a1-6)[Gal(b1-4)GlcNAc(b1-3)Gal(b1-4)GlcNAc(b1-2)Man(a1-3)]Man(b1-4)GlcNAc(b1-4)GlcNAc
# Method in brief: as §1
# [18] = biological target: Gal(b1-4)GlcNAc(b1-3)Gal(b1-4)GlcNAc(b1-3)Gal(b1-4)GlcNAc(b1-2)Man(a1-3)[Gal(b1-4)GlcNAc(b1-3)Gal(b1-4)GlcNAc(b1-3)Gal(b1-4)GlcNAc(b1-2)Man(a1-6)]Man(b1-4)GlcNAc(b1-4)GlcNAc
# Method in brief: as §1
# [19] = biological target: Gal(b1-4)GlcNAc(b1-3)Gal(b1-4)GlcNAc(b1-3)Gal(b1-4)GlcNAc(b1-3)Gal(b1-4)GlcNAc(b1-3)Gal(b1-4)GlcNAc(b1-2)Man(a1-3)[Gal(b1-4)GlcNAc(b1-3)Gal(b1-4)GlcNAc(b1-3)Gal(b1-4)GlcNAc(b1-3)Gal(b1-4)GlcNAc(b1-3)Gal(b1-4)GlcNAc(b1-2)Man(a1-6)]Man(b1-4)GlcNAc(b1-4)GlcNAc
# Method in brief: as §1
# [20] = biological target: Gal(b1-4)GlcNAc(b1-3)Gal(b1-4)GlcNAc(b1-3)Gal(b1-4)GlcNAc(b1-3)Gal(b1-4)GlcNAc(b1-3)Gal(b1-4)GlcNAc(b1-2)[Gal(b1-4)GlcNAc(b1-3)Gal(b1-4)GlcNAc(b1-3)Gal(b1-4)GlcNAc(b1-3)Gal(b1-4)GlcNAc(b1-3)Gal(b1-4)GlcNAc(b1-6)]Man(a1-6)[Gal(b1-4)GlcNAc(b1-3)Gal(b1-4)GlcNAc(b1-3)Gal(b1-4)GlcNAc(b1-3)Gal(b1-4)GlcNAc(b1-3)Gal(b1-4)GlcNAc(b1-2)Man(a1-3)]Man(b1-4)GlcNAc(b1-4)[Fuc(a1-6)]GlcNAc
# Method in brief: as §1
# [21] = biological target: Gal3S(b1-4)[Fuc(a1-3)]GlcNAc
# Method in brief: as §1
# Gal3S6S(b1-4)GlcNAc6S = biological target: Gal3S6S(b1-4)GlcNAc6S
# Method in brief: as §1
# GalNAc(a1-3)Gal = biological target: GalNAc(a1-3)Gal
# Method in brief: as §1
binder,measurement,setting,value
PkBDPgamma (Plasmodium knowlesi) (protein) SAINQIFLQNNVMDKCNDKRKRGERDWDCPTEKDVCIPDRRYQLCMMEITNLVDTDTHFHSDIIFRKSYSRRRLIYDVGGRGDLLLKKYNNVYSEDLCKDIKWSLQDFGDIIMGTDMEGIGYSLVVQNNLRSIFGTGTSAELDRKKWWNDHKKDIWKAMILSVKEKNRYSAWNCKEDVQIKVEPQIYRWIREWGRDYMSEFREQRRKLNEKCEDKLYYSTMLICTLPPCNNACKSYDEWITGKKKQWDVLSTKFSSVKKAQKIETENIARAYDILKQELNGFNEVTFENEINKRDKLYNYFCVCIVQEARKNTQENVKNVGSGVESKAPSSNPINEAVKSSSGEGKVQEDSAHRSVNEGEGKSSTNEADPGSQPGAAASGGGSGGGTGGGVDLAPQMLRELQETNAALQDVRELLRQQVKEITFLKNTVMECDACGGPLDRNLPPLAPLGPTGGWSHPQFEK,glycan array binding signal (z-score),[1],0.928
same,glycan array binding signal (z-score),Fuc(a1-2)Gal(b1-4)Glc,-0.028
same,glycan array binding signal (z-score),[2],-0.391
same,glycan array binding signal (z-score),[3],1.14
same,glycan array binding signal (z-score),[4],-0.305
same,glycan array binding signal (z-score),[5],0.541
same,glycan array binding signal (z-score),[6],0.37
same,glycan array binding signal (z-score),[7],0.388
same,glycan array binding signal (z-score),[8],-0.403
same,glycan array binding signal (z-score),[9],0.106
same,glycan array binding signal (z-score),[10],-0.264
same,glycan array binding signal (z-score),[11],0.185
same,glycan array binding signal (z-score),Fuc(a1-4)GlcNAc,-0.191
same,glycan array binding signal (z-score),Gal(a1-3)Gal(b1-4)GlcNAc,-0.331
same,glycan array binding signal (z-score),Gal(b1-2)Gal,-0.181
same,glycan array binding signal (z-score),Gal(b1-3)Gal,0.074
same,glycan array binding signal (z-score),[12],0.593
same,glycan array binding signal (z-score),[13],-0.036
same,glycan array binding signal (z-score),[14],-0.37
same,glycan array binding signal (z-score),[15],-0.308
same,glycan array binding signal (z-score),[16],-0.142
same,glycan array binding signal (z-score),[17],0.897
same,glycan array binding signal (z-score),[18],0.866
same,glycan array binding signal (z-score),[19],1.25
same,glycan array binding signal (z-score),[20],0.939
same,glycan array binding signal (z-score),[21],-0.081
same,glycan array binding signal (z-score),Gal3S6S(b1-4)GlcNAc6S,-0.041
same,glycan array binding signal (z-score),GalNAc(a1-3)Gal,-0.429
